# In PubChem BioAssay:
# Active and inactive are the calls of the source.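 Rule for the calls, unless noted: active = visually confirmed hit in the image check and inhibition above 20%; inconclusive = visually confirmed hit but inhibition not above 20%; inactive = no visual hit in the image check.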
# What was measured:
# [1] = inhibitors of TNFa-induced NFkB p65 translocation, primary screen, imaging, HUVEC, MLSMR starter and 10KST1 sets (AID 438;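 active = inhibition above 20% together with a positive visual image hit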;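 note: compound added about 3h40 before a 20 min TNFalpha stimulation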;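 for inhibition: signal is the nuclear over cytoplasmic p65 intensity ratio per well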); conditions: HUVEC TNFa-induced p65 nuclear translocation; cell count: measured here: nuclei count (cytotoxicity indicator), at 2.08 µM; inhibition: at 2 µM, stronger effect = higher value, 0% TNFa-plus-vehicle, 100% no-TNFa wells
# [2] = reduction of polyQ htt aggregates in cells – imaging, exon1htt(103Q)mCFP cells, high-content imaging, primary screen (AID 483;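 active = visual image review flags a hit and inhibition of aggregation exceeds 20%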;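 note: compound exposure lasted 3 days before fixation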;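 for nuclei count: percent of the per-plate median nuclei count of sample wells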); conditions: exon1htt(103Q)mCFP cell line, aggregate imaging, at 2 µM; inhibition of aggregation: stronger effect = higher value; nuclei count: measured here: cell count, toxicity
# [3] = endothelial E-selectin expression blockers – imaging, HUVEC, immunofluorescence, MLSMR starter and 10KST1 sets, primary screen (AID 487); conditions: HUVEC TNFalpha-induced E-selectin immunofluorescence imaging, at 2 µM; inhibition: stronger effect = higher value; nuclei count: measured here: cell number, toxicity;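 for inhibition: signal is fraction of cell area covered by stained E-selectin grains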;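 for nuclei count: 100% = median nuclei count of all wells on the same plate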
# [4] = target: Voltage-gated potassium channel subunit beta-2 (Rattus norvegicus) (UniProt P62483); assay: inhibitors of rat Kvbeta2 reductase activity – biochemical, NADPH fluorescence, primary screen (AID 622;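 active = fluorescence slope higher than the sample average by over 3 SD, cut at about -0.22 in these data, passing the limit was not always enough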;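 note: slope of raw intensity against log time taken from 70 to 1610 s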); conditions: recombinant KvBeta, 4-cyanobenzaldehyde reduction, at 10 µM, stronger effect = higher value
# Sequence of Voltage-gated potassium channel subunit beta-2 (Rattus norvegicus) (P62483 whole entry, looked up): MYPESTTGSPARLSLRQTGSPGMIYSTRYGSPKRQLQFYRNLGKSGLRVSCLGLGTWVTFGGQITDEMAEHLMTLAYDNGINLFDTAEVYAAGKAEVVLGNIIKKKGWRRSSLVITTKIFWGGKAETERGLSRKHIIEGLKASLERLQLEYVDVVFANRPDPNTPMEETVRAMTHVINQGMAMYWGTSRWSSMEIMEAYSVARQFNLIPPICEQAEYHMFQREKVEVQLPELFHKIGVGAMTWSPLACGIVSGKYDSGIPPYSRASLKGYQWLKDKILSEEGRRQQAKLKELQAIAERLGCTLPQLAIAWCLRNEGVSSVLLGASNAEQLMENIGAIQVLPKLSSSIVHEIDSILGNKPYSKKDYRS
# [5] = target: Voltage-gated potassium channel subunit beta-2 (Rattus norvegicus) (UniProt P62483); assay: enhancers of rat Kvbeta2 NADPH turnover – biochemical, NADPH fluorescence, primary screen (AID 623;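 active = NADPH fluorescence slope more negative than the mean of all samples by about 3 SD, 99.7% confidence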;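 note: fluorescence intensity change per second fitted from 20 to 320 s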); conditions: Recombinant KvBeta, NADPH fluorescence decrease slope, 10 min; at 10 µM; stronger effect = lower value
# [6] = target: Alpha-2C adrenergic receptor (Homo sapiens) (UniProt P18825); assay: compounds altering alpha2C-coupled GIRK flux – cell-based, HEK293 alpha2C/GIRK1/2, thallium flux, primary screen (AID 624;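 active = fluorescence slope after compound addition differing from the mean of all screened samples at 99.7% confidence, in either direction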;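 note: slope of fluorescence ratio to pre-addition baseline per second over 15 to 24 s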); conditions: thallium flux BTC fluorescence, at 10 µM, actives lie on both sides
# Sequence of Alpha-2C adrenergic receptor (Homo sapiens) (P18825 whole entry, looked up): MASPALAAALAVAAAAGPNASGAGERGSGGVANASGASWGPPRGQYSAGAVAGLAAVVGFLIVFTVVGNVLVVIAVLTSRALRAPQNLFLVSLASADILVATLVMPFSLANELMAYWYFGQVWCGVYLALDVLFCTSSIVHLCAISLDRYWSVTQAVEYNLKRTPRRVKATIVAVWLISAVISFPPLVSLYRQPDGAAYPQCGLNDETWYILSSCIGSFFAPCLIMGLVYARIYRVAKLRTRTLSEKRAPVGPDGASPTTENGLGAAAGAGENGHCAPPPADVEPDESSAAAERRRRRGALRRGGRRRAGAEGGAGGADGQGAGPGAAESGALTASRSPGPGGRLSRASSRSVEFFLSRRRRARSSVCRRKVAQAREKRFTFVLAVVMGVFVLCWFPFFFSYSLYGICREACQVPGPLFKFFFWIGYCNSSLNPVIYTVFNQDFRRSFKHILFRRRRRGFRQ
# [7] = blockers of RIG-like receptor reporter activation – cell-based, Sendai virus stimulus, luciferase, 10K MLSCN set, TLR/RLR signaling modifier project, primary screen (AID 602276;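 active = inhibition at or above 50% at 10 µM; inactive = inhibition below 50%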;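 note: firefly luciferase from ISG56 promoter only with Renilla not read in this screen; 0% = Sendai virus plus DMSO and 100% = medium plus DMSO without virus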); conditions: HEK293 RL24 IRF3 luciferase reporter, at 10 µM, stronger effect = higher value
# [8] = TLR3 IRF3 reporter activation blockers – cell-based, poly I:C stimulus, luciferase, 10K MLSCN set, primary screen (AID 602277;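 active = inhibition of the reporter signal at or above 50%; inactive = inhibition below 50%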); conditions: HEK293-TLR3 RL24 IRF3 luciferase reporter, at 10 µM, stronger effect = higher value
Structure (SMILES),cell count [1],inhibition [1],inhibition of aggregation [2],nuclei count [2],inhibition [3],nuclei count [3],fluorescence slope [4],NADPH fluorescence slope [5],slope [6],inhibition [7],inhibition [8]
CCN(CC)C(=O)c1ccc(CS(=O)(=O)c2ccc(OC)cc2)o1,560,-2% (inactive),1.4% (inactive),102%,-67.7% (inactive),125%,-0.599 (inactive),-3e-05 (inactive),0.00698 (inactive),-17.1% (inactive),-10.1% (inactive)
COc1ccccc1NC(=O)CSc1nnc(-c2ccncc2)n1CC1CCCO1 (stereo not drawn),626,20.6% (inactive),-8.1% (inactive),92.8%,25.2% (inactive),100%,-0.462 (inactive),-1.1e-06 (inactive),0.00619 (inactive),14.4% (inactive),98.5% (active)
COc1ccccc1N1CC(O)=C(c2nc3ccccc3c(=O)[nH]2)C1=N,399,1.4% (inactive),22.7% (inactive),62.7%,-73.7% (inactive),126%,-0.546 (inactive),-3.6e-05 (inactive),0.00655 (inactive),11.7% (inactive),28.7% (inactive)
CN1CCN(C(=O)C2CCN(S(=O)(=O)c3ccc4c(c3)oc(=O)n4C)CC2)CC1,554,-4.7% (inactive),8.3% (inactive),100%,-22% (inactive),116%,-0.59 (inactive),-2.4e-05 (inactive),0.00694 (inactive),8.49% (inactive),23.9% (inactive)
CC(C)CNC(=O)c1ccccc1NC(=O)c1ccc(CN2CCOCC2)cc1,729,5.7% (inactive),4% (inactive),93.4%,-11% (inactive),111%,-0.473 (inactive),-5.1e-05 (inactive),0.00594 (inactive),1.28% (inactive),14.5% (inactive)
CCN(CC)C(=O)COC(=O)c1ccc(O)cc1,440,7.7% (inactive),9.9% (inactive),83.5%,-5.4% (inactive),99.1%,-0.512 (inactive),2.3e-05 (inactive),0.00516 (inactive),-1.76% (inactive),-1.25% (inactive)
O=C(Cc1cccs1)Nc1nnc(CCc2ccccc2)s1,382,1.5% (inactive),15.6% (inactive),110%,-152% (inactive),117%,-0.437 (inactive),-5.5e-05 (inactive),0.00318 (inactive),9.85% (inactive),31.2% (inactive)
N#Cc1ccc(COC(=O)Cn2nnc(-c3ccccc3)n2)cc1,503,-15.2% (inactive),-8.3% (inactive),98.8%,-124% (inactive),121%,-0.614 (inactive),-1.6e-05 (inactive),0.00648 (inactive),9.56% (inactive),19.4% (inactive)
CC(=O)CCc1c(C)[nH]c2ccccc2c1=O,360,9.1% (inactive),-8.9% (inactive),123%,-3.8% (inactive),102%,-0.523 (inactive),6.6e-05 (inactive),0.00588 (inactive),-9.69% (inactive),-2.97% (inactive)
CC(C)(O)C#Cc1ccc(C(=O)N2CCN(C(=O)c3ccco3)CC2)cc1,547,-7.8% (inactive),-25.3% (inactive),121%,45.3% (inactive),133%,-0.51 (inactive),-3.3e-05 (inactive),0.00463 (inactive),16.5% (inactive),13.5% (inactive)
N#Cc1c(-c2ccccc2)nc(N2CCCCCC2)[nH]c1=O,379,-6.1% (inactive),1.9% (inactive),102%,-43.6% (inactive),116%,-0.41 (inactive),-1.5e-05 (inactive),0.0048 (inactive),6.52% (inactive),14.7% (inactive)
COc1ccccc1N1CC(C(=O)Nc2cccc(C(=O)O)c2)CC1=O (stereo not drawn),495,-16.1% (inactive),10.1% (inactive),76.3%,-32.1% (inactive),127%,-0.547 (inactive),2.1e-05 (inactive),0.00458 (inactive),-5.85% (inactive),-4.45% (inactive)
CCOC(=O)c1ccc(NC(=O)CCc2c(C)nc3ncnn3c2C)cc1,402,1.9% (inactive),-19.7% (inactive),107%,-138% (inactive),116%,-0.508 (inactive),6.6e-06 (inactive),0.00565 (inactive),-2.81% (inactive),7.84% (inactive)
